One assay deals with Staphylococcus aureus. Description: Antibacterial activity against Staphylococcus aureus MRSA ATCC 43300 (CO-ADD:GP_020); MIC in CAMBH media using NBS plates, by Resazurin F(560/590). In kind it is functional. The conditions noted are these: Concentration 20 uM, ASSAY_TEST Inhibition of Bacterial Growth, detection method Resazurin, Fluorescence (ex560/em590), MEDIA CAMHB, plate type 384well, CORNING #3640, time 18 hr.

The next assay has as its system Acinetobacter baumannii. Kind of assay: Antibacterial activity against Acinetobacter baumannii ATCC 19606 (CO-ADD:GN_034); MIC in CAMBH media using NBS plates, by Resazurin F(560/590). In kind it is functional. The conditions noted are these: Concentration 20 uM, ASSAY_TEST Inhibition of Bacterial Growth, detection method Resazurin, Fluorescence (ex560/em590), MEDIA CAMHB, plate type 384well, CORNING #3640, time 18 hr.

The subject of the next assay is Escherichia coli. Description: Antibacterial activity against Escherichia coli ATCC 25922 (CO-ADD:GN_001); MIC in CAMBH media using NBS plates, by Resazurin F(560/590). In kind it is functional. The conditions noted are these: Concentration 20 uM, ASSAY_TEST Inhibition of Bacterial Growth, detection method Resazurin, Fluorescence (ex560/em590), MEDIA CAMHB, plate type 384well, CORNING #3640, time 18 hr.

Another assay deals with Klebsiella pneumoniae. The conditions noted are these: Concentration 20 uM; ASSAY_TEST Inhibition of Bacterial Growth; detection method Absorption (OD600); MEDIA CAMHB; plate type 384well; NBS; CORNING #3640; time 18 hr.
In a further assay the test system is Candida albicans. The conditions noted are these: 20 µM.
Another assay has as its system Cryptococcus neoformans. The conditions noted are these: Concentration 20 uM; ASSAY_TEST Inhibition of Fungal Growth; detection method Resazurin; Absorption (OD600-OD570); plate type 384well; NBS; CORNING #3640.

For part of these data: Results with a measured potency or affinity are listed apart.

Take `Oc1ccc(Nc2ccc3ccccc3c2)cc1`: the Inhibition in the assay on Staphylococcus aureus was -6.35%; in the assay on Acinetobacter baumannii, -10.62%; with Escherichia coli, -3.9%; in the assay with Klebsiella pneumoniae, 4.89%; in the assay on Candida albicans it was 3.31%; in the assay with Cryptococcus neoformans, -6.09%.

With `CC(C)n1cnc2c(S)ncnc21`, the Inhibition is 14.01% with Staphylococcus aureus; -16.92% with Acinetobacter baumannii; 12.98% with Escherichia coli; 11.21% with Klebsiella pneumoniae; 2.47% with Candida albicans; -6.64% in the assay with Cryptococcus neoformans.

Regarding `CC(=O)OCCN1c2ccccc2Sc2cnccc21`, the Inhibition in the assay with Staphylococcus aureus is -12.23%; in the assay on Acinetobacter baumannii it was -1.85%; in the assay on Escherichia coli it was -8.04%; with Klebsiella pneumoniae, 5.46%; in the assay with Candida albicans, 1.65%; with Cryptococcus neoformans, -8.61%.

For the molecule `O=[N+]([O-])c1ccc2[nH]c3nc4ccccc4nc3c2c1`, the Inhibition in the assay on Staphylococcus aureus is 17.59%; in the assay with Acinetobacter baumannii, 16.49%; in the assay with Escherichia coli, -1.33%; in the assay on Klebsiella pneumoniae, -1.62%; in the assay with Candida albicans it was 5.48%; in the assay with Cryptococcus neoformans, 44.37%.

In the case of `CC(=O)[C@@]1(O)[C@H](C)C[C@H]2[C@@H]3C=C(C)C4=Cc5c(cnn5-c5ccccc5)C[C@]4(C)[C@H]3[C@@H](O)C[C@@]21C`, the Inhibition with Staphylococcus aureus was 3.25%; in the assay on Acinetobacter baumannii, -8.97%; in the assay with Escherichia coli, 7.95%; in the assay with Klebsiella pneumoniae it was 0.96%; in the assay with Candida albicans it was 4.25%; in the assay on Cryptococcus neoformans, -3.62%.

Turning to `O=C(Nc1ccc(C2=NCCCN2)cc1)Nc1ccc(C2=NCCCN2)cc1`, the Inhibition is 7.85% with Staphylococcus aureus; 9.82% in the assay with Acinetobacter baumannii; -5.49% in the assay with Escherichia coli; 24.63% with Klebsiella pneumoniae; 1.67% in the assay with Candida albicans; -6.84% in the assay with Cryptococcus neoformans.

Take `Nc1nc(N)c(/C=N/c2ccc(Br)cc2)c(Nc2ccc(Br)cc2)n1`: the Inhibition is -2.53% with Staphylococcus aureus; -11.54% in the assay on Acinetobacter baumannii; 5.75% with Escherichia coli; -1.66% in the assay with Klebsiella pneumoniae; -1.08% in the assay on Candida albicans; 1.82% in the assay with Cryptococcus neoformans.

For `Clc1ccc(-c2c(C3=NCCCN3)nnn2-c2ccc(Cl)cc2)cc1`, the Inhibition was 10.56% in the assay on Staphylococcus aureus; -3.66% with Acinetobacter baumannii; 11.37% in the assay on Escherichia coli; 18% in the assay with Klebsiella pneumoniae; 1.4% in the assay with Candida albicans; -5.35% in the assay on Cryptococcus neoformans.

Consider `CCc1nc(NC(C)(C)C)c2cnn(-c3ccccc3)c2n1`, for which the Inhibition in the assay on Staphylococcus aureus was 6.25%; in the assay with Acinetobacter baumannii, 2.78%; in the assay on Escherichia coli, 2.08%; in the assay on Klebsiella pneumoniae, 23.15%; in the assay on Candida albicans, 15.4%; in the assay with Cryptococcus neoformans, -0.88%.

Regarding `O=C(Nc1ccc(Br)cc1)Nc1ccccc1Cl`, the Inhibition is 14.34% in the assay with Staphylococcus aureus; -1.5% with Acinetobacter baumannii; 10.13% with Escherichia coli; 5.62% in the assay with Klebsiella pneumoniae; 1.52% in the assay with Candida albicans; -9.14% in the assay with Cryptococcus neoformans.

For the molecule `O=C(/C=C\c1ccc(O)c(O)c1)OC1C(O)CC(OC(=O)/C=C/c2ccc(O)c(O)c2)(C(=O)O)CC1O` (centres undefined), the Inhibition was 21.21% with Staphylococcus aureus; -10.3% in the assay with Acinetobacter baumannii; 9.77% in the assay on Escherichia coli; 14% with Klebsiella pneumoniae; -2.85% in the assay with Candida albicans; -1.87% in the assay on Cryptococcus neoformans.

As to `Cn1c(=O)c2c(nc(Oc3ccccc3)n2C)n(C)c1=O`, the Inhibition is 7.55% with Staphylococcus aureus; 11.19% with Acinetobacter baumannii; -2.76% with Escherichia coli; 19.27% with Klebsiella pneumoniae; 7.25% in the assay with Candida albicans; -3.63% in the assay on Cryptococcus neoformans.

Turning to `c1ccc(-c2nc3ccccc3s2)nc1`, the Inhibition with Staphylococcus aureus is 11.77%; with Acinetobacter baumannii, -14.54%; with Escherichia coli, 6.85%; with Klebsiella pneumoniae, 18.93%; in the assay with Candida albicans, 0.91%; with Cryptococcus neoformans, -15.52%.

`CN1CN(C)C(c2ccncc2)=C1c1ccncc1`: the Inhibition in the assay on Staphylococcus aureus was 5.44%; in the assay on Acinetobacter baumannii it was 14.08%; in the assay with Escherichia coli, -2.65%; with Klebsiella pneumoniae, 0.75%; in the assay on Candida albicans it was -0.59%; with Cryptococcus neoformans, -1.9%.

As to `Clc1ccc2nc3ccccc3cc2c1`, the Inhibition in the assay on Staphylococcus aureus is 16.29%; in the assay on Acinetobacter baumannii, 9.09%; with Escherichia coli it was 4.02%; in the assay on Klebsiella pneumoniae it was 9.96%; with Candida albicans, 5.41%; in the assay on Cryptococcus neoformans, -4.77%.

Regarding `CCC1=[N+]([O-])[N+]([O-])=C(c2ccccc2)/C1=N/O`, the Inhibition was 10.92% in the assay with Staphylococcus aureus; 10.01% in the assay with Acinetobacter baumannii; -4.02% in the assay on Escherichia coli; 8.43% in the assay with Klebsiella pneumoniae; 7.14% with Candida albicans; -1.35% in the assay on Cryptococcus neoformans.

Take `Cc1ccc(C)c(-n2c(-c3ccc(Br)cc3)cs/c2=N\C(=O)c2ccccc2F)c1`: the Inhibition in the assay with Staphylococcus aureus was 15.56%; with Acinetobacter baumannii, -6.11%; with Escherichia coli, 6.4%; in the assay on Klebsiella pneumoniae it was 8.65%; in the assay with Candida albicans it was 4.24%; in the assay on Cryptococcus neoformans, -4.37%.

For the molecule `CCOC(=O)/C(C#N)=C\c1c[nH]c2ccccc12`, the Inhibition was -10.31% with Staphylococcus aureus; -2.58% in the assay with Acinetobacter baumannii; -10.08% in the assay on Escherichia coli; 2.71% with Klebsiella pneumoniae; 3.53% in the assay with Candida albicans; 2.4% with Cryptococcus neoformans.

For `O=C(O)C(Cc1c[nH]c2ccccc12)N1C(=O)c2ccccc2C1=O` (centres undefined), the Inhibition was 3.51% in the assay on Staphylococcus aureus; 4.73% with Acinetobacter baumannii; -5.16% with Escherichia coli; 9.04% in the assay with Klebsiella pneumoniae; 3.93% in the assay with Candida albicans; 13.59% with Cryptococcus neoformans.

In the case of `Nc1nc(Cl)cc(Nc2ccccc2Cl)n1`, the Inhibition was 12.37% with Staphylococcus aureus; 13.94% in the assay on Acinetobacter baumannii; -7.98% with Escherichia coli; 12.81% with Klebsiella pneumoniae; 7.79% in the assay with Candida albicans; 1.11% in the assay with Cryptococcus neoformans.

In the case of `Cc1ccc(C#CC(C)(O)C(C)(C)C)cn1` (centres undefined), the Inhibition is 4.47% in the assay with Staphylococcus aureus; 10.01% with Acinetobacter baumannii; 1.4% in the assay with Escherichia coli; 18.58% with Klebsiella pneumoniae; 7.24% with Candida albicans; -1.46% in the assay with Cryptococcus neoformans.

On to `COc1ccccc1NC(=O)c1cc2ccccc2cc1O`, for which the Inhibition is 12.35% with Staphylococcus aureus; 5.68% in the assay on Acinetobacter baumannii; 6.98% with Escherichia coli; 12.44% in the assay with Klebsiella pneumoniae; -0.94% with Candida albicans; -6.93% in the assay with Cryptococcus neoformans.

For `S=C(Nc1ccccc1)c1ccccn1`, the Inhibition in the assay with Staphylococcus aureus is 3.41%; in the assay on Acinetobacter baumannii, -5.82%; in the assay on Escherichia coli it was 1.02%; in the assay with Klebsiella pneumoniae it was 19.37%; in the assay on Candida albicans, 25.9%; in the assay with Cryptococcus neoformans, -3.26%.

Regarding `O=C1OC(Cc2ccccc2)C(c2ccccc2)C1=O` (centres undefined), the Inhibition in the assay with Staphylococcus aureus is 9.75%; in the assay on Acinetobacter baumannii, 11.9%; in the assay with Escherichia coli, 6.23%; in the assay on Klebsiella pneumoniae, 14.26%; with Candida albicans, 6.87%; in the assay with Cryptococcus neoformans, -15.19%.
